Source: paper PMC12820563, “FoxP3 forms a head-to-head dimer in vivo and stabilizes its multimerization on adjacent microsatellites”
In all, about 16,000 sequences were measured (“rpm ratio (pull-down/input)”: median about 0.5, highest 2% from about 5.5 on). This excerpt belongs to a sample that is enriched for the highest values.

The sequences below were run against T1, MBP-FoxP3dN (Mus musculus, UniProt Q99JB6 188-423) (assay: PD-seq (MBP pull-down with sequencing); 20 mM Tris-HCl pH 7.5, 100 mM NaCl, 1.5 mM MgCl2, 0.4 uM protein, 0.1 uM dsDNA library, 30 min, room temperature, amylose pull-down; high values mean tight binding). Details: protein: recombinant; tags: His6-MBP; chain copies: 2; dsDNA, one strand shown.
T1 sequence: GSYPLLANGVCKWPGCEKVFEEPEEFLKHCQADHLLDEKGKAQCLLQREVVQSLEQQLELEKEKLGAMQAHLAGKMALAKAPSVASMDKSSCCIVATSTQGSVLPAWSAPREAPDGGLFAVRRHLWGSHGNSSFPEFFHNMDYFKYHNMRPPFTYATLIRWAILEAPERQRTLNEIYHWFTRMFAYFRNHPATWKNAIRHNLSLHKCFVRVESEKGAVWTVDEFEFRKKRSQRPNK
Summary of the method: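 Binding is given as reads-per-million enrichment, pull-down over input, with replicates pooled. The bait was an N-terminus-lacking mouse FoxP3 or FoxP1 fragment with a His6-MBP tag, expressed in E. coli and used at 0.4 µM with 0.1 µM Klenow-filled degenerate double-stranded DNA library for 30 min at room temperature in Tris pH 7.5 buffer with NaCl and MgCl2. Amylose resin pull-down with three washes was followed by proteinase K release, PCR barcoding and Illumina sequencing.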

Sequence | binding signal
GATGATTGTTCTCCCAGCTGATGAATTCTGTCGCTCGAGTAAACAAATTTTCCTAATCTTTCTGTTCAAGCGCCATCTAC | 0.926 RPM ratio (pull-down/input)
GATGATTGTTCTCCCAGCTGATGAATTCACTCAATCGAGTAAACAAATTTTCCTAATCTTTCTGTTCAAGCGCCATCTAC | 0.294 RPM ratio (pull-down/input)
GATGATTGTTCTCCCAGCTGATGAATTTCGCATCTCGAGTAAACAAATTTTCCTAATCTTTCTGTTCAAGCGCCATCTAC | 6.74 RPM ratio (pull-down/input)
GATGATTGTTCTCCCAGCTGATGAATTATGTATCTCGAGTAAACAAATTTTCCTAATCTTTCTGTTCAAGCGCCATCTAC | 5.75 RPM ratio (pull-down/input)
GATGATTGTTCTCCCAGCTGATGAATTGTTTACTTCGAGTAAACAAATTTTCCTAATCTTTCTGTTCAAGCGCCATCTAC | 7.35 RPM ratio (pull-down/input)
GATGATTGTTCTCCCAGCTGATGAATTTGTCTACTCGAGTAAACAAATTTTCCTAATCTTTCTGTTCAAGCGCCATCTAC | 5.77 RPM ratio (pull-down/input)
GATGATTGTTCTCCCAGCTGATGAATTGCGGTATTCGAGTAAACAAATTTTCCTAATCTTTCTGTTCAAGCGCCATCTAC | 1.67 RPM ratio (pull-down/input)
GATGATTGTTCTCCCAGCTGATGAATTTGCATGATCGAGTAAACAAATTTTCCTAATCTTTCTGTTCAAGCGCCATCTAC | 1.63 RPM ratio (pull-down/input)
GATGATTGTTCTCCCAGCTGATGAATTGGGAGATTCGAGTAAACAAATTTTCCTAATCTTTCTGTTCAAGCGCCATCTAC | 0.372 RPM ratio (pull-down/input)
GATGATTGTTCTCCCAGCTGATGAATTGATTTGATCGAGTAAACAAATTTTCCTAATCTTTCTGTTCAAGCGCCATCTAC | 0.64 RPM ratio (pull-down/input)
GATGATTGTTCTCCCAGCTGATGAATTGTTTTTATCGAGTAAACAAATTTTCCTAATCTTTCTGTTCAAGCGCCATCTAC | 3.74 RPM ratio (pull-down/input)
GATGATTGTTCTCCCAGCTGATGAATTGCTTTACTCGAGTAAACAAATTTTCCTAATCTTTCTGTTCAAGCGCCATCTAC | 1.22 RPM ratio (pull-down/input)
GATGATTGTTCTCCCAGCTGATGAATTTGCTTGTTCGAGTAAACAAATTTTCCTAATCTTTCTGTTCAAGCGCCATCTAC | 6.99 RPM ratio (pull-down/input)
GATGATTGTTCTCCCAGCTGATGAATTAGTTTACTCGAGTAAACAAATTTTCCTAATCTTTCTGTTCAAGCGCCATCTAC | 5.83 RPM ratio (pull-down/input)
GATGATTGTTCTCCCAGCTGATGAATTTGCCTTTTCGAGTAAACAAATTTTCCTAATCTTTCTGTTCAAGCGCCATCTAC | 2.1 RPM ratio (pull-down/input)
GATGATTGTTCTCCCAGCTGATGAATTACGTTGGTCGAGTAAACAAATTTTCCTAATCTTTCTGTTCAAGCGCCATCTAC | 1.3 RPM ratio (pull-down/input)
GATGATTGTTCTCCCAGCTGATGAATTGGGAATTTCGAGTAAACAAATTTTCCTAATCTTTCTGTTCAAGCGCCATCTAC | 1.3 RPM ratio (pull-down/input)
GATGATTGTTCTCCCAGCTGATGAATTTTGTTAGTCGAGTAAACAAATTTTCCTAATCTTTCTGTTCAAGCGCCATCTAC | 6.69 RPM ratio (pull-down/input)
GATGATTGTTCTCCCAGCTGATGAATTTCACGGCTCGAGTAAACAAATTTTCCTAATCTTTCTGTTCAAGCGCCATCTAC | 0.24 RPM ratio (pull-down/input)
GATGATTGTTCTCCCAGCTGATGAATTTAGTAAATCGAGTAAACAAATTTTCCTAATCTTTCTGTTCAAGCGCCATCTAC | 0.439 RPM ratio (pull-down/input)
GATGATTGTTCTCCCAGCTGATGAATTGCGCCTTTCGAGTAAACAAATTTTCCTAATCTTTCTGTTCAAGCGCCATCTAC | 6.82 RPM ratio (pull-down/input)
GATGATTGTTCTCCCAGCTGATGAATTGGTTTATTCGAGTAAACAAATTTTCCTAATCTTTCTGTTCAAGCGCCATCTAC | 4.04 RPM ratio (pull-down/input)

Sequence | binding signal
GATGATTGTTCTCCCAGCTGATGAATTTCACGAATCGAGTAAACAAATTTTCCTAATCTTTCTGTTCAAGCGCCATCTAC | 0.212 RPM ratio (pull-down/input)
GATGATTGTTCTCCCAGCTGATGAATTCCCGCATTCGAGTAAACAAATTTTCCTAATCTTTCTGTTCAAGCGCCATCTAC | 5.9 RPM ratio (pull-down/input)
GATGATTGTTCTCCCAGCTGATGAATTGTGTTCTTCGAGTAAACAAATTTTCCTAATCTTTCTGTTCAAGCGCCATCTAC | 2.39 RPM ratio (pull-down/input)
GATGATTGTTCTCCCAGCTGATGAATTTGCCCATTCGAGTAAACAAATTTTCCTAATCTTTCTGTTCAAGCGCCATCTAC | 0.615 RPM ratio (pull-down/input)
GATGATTGTTCTCCCAGCTGATGAATTTAAAGACTCGAGTAAACAAATTTTCCTAATCTTTCTGTTCAAGCGCCATCTAC | 0.245 RPM ratio (pull-down/input)
GATGATTGTTCTCCCAGCTGATGAATTCTTTAGTTCGAGTAAACAAATTTTCCTAATCTTTCTGTTCAAGCGCCATCTAC | 0.297 RPM ratio (pull-down/input)
GATGATTGTTCTCCCAGCTGATGAATTTGCAAACTCGAGTAAACAAATTTTCCTAATCTTTCTGTTCAAGCGCCATCTAC | 0.673 RPM ratio (pull-down/input)
GATGATTGTTCTCCCAGCTGATGAATTCTGCGTCTCGAGTAAACAAATTTTCCTAATCTTTCTGTTCAAGCGCCATCTAC | 4.55 RPM ratio (pull-down/input)
GATGATTGTTCTCCCAGCTGATGAATTGCGCGCATCGAGTAAACAAATTTTCCTAATCTTTCTGTTCAAGCGCCATCTAC | 2.39 RPM ratio (pull-down/input)
GATGATTGTTCTCCCAGCTGATGAATTTTTTTTCTCGAGTAAACAAATTTTCCTAATCTTTCTGTTCAAGCGCCATCTAC | 0.267 RPM ratio (pull-down/input)
GATGATTGTTCTCCCAGCTGATGAATTTTTGTACTCGAGTAAACAAATTTTCCTAATCTTTCTGTTCAAGCGCCATCTAC | 0.489 RPM ratio (pull-down/input)
GATGATTGTTCTCCCAGCTGATGAATTATGCCTGTCGAGTAAACAAATTTTCCTAATCTTTCTGTTCAAGCGCCATCTAC | 5.87 RPM ratio (pull-down/input)
GATGATTGTTCTCCCAGCTGATGAATTGCAGTGCTCGAGTAAACAAATTTTCCTAATCTTTCTGTTCAAGCGCCATCTAC | 0.811 RPM ratio (pull-down/input)
GATGATTGTTCTCCCAGCTGATGAATTATAAGATTCGAGTAAACAAATTTTCCTAATCTTTCTGTTCAAGCGCCATCTAC | 0.351 RPM ratio (pull-down/input)
GATGATTGTTCTCCCAGCTGATGAATTTGATTGCTCGAGTAAACAAATTTTCCTAATCTTTCTGTTCAAGCGCCATCTAC | 5.45 RPM ratio (pull-down/input)
GATGATTGTTCTCCCAGCTGATGAATTTTATGTCTCGAGTAAACAAATTTTCCTAATCTTTCTGTTCAAGCGCCATCTAC | 1.12 RPM ratio (pull-down/input)
GATGATTGTTCTCCCAGCTGATGAATTGTGATGTTCGAGTAAACAAATTTTCCTAATCTTTCTGTTCAAGCGCCATCTAC | 4.21 RPM ratio (pull-down/input)
GATGATTGTTCTCCCAGCTGATGAATTTCTTTGTTCGAGTAAACAAATTTTCCTAATCTTTCTGTTCAAGCGCCATCTAC | 2.28 RPM ratio (pull-down/input)
GATGATTGTTCTCCCAGCTGATGAATTGCTGCACTCGAGTAAACAAATTTTCCTAATCTTTCTGTTCAAGCGCCATCTAC | 1.03 RPM ratio (pull-down/input)
GATGATTGTTCTCCCAGCTGATGAATTTGATTACTCGAGTAAACAAATTTTCCTAATCTTTCTGTTCAAGCGCCATCTAC | 6.08 RPM ratio (pull-down/input)
GATGATTGTTCTCCCAGCTGATGAATTGTGTCGTTCGAGTAAACAAATTTTCCTAATCTTTCTGTTCAAGCGCCATCTAC | 2.73 RPM ratio (pull-down/input)
GATGATTGTTCTCCCAGCTGATGAATTCTAGACCTCGAGTAAACAAATTTTCCTAATCTTTCTGTTCAAGCGCCATCTAC | 0.236 RPM ratio (pull-down/input)

Sequence | binding signal
GATGATTGTTCTCCCAGCTGATGAATTTTATTGGTCGAGTAAACAAATTTTCCTAATCTTTCTGTTCAAGCGCCATCTAC | 4.94 RPM ratio (pull-down/input)
GATGATTGTTCTCCCAGCTGATGAATTTTACGATTCGAGTAAACAAATTTTCCTAATCTTTCTGTTCAAGCGCCATCTAC | 0.308 RPM ratio (pull-down/input)
GATGATTGTTCTCCCAGCTGATGAATTGTACTATTCGAGTAAACAAATTTTCCTAATCTTTCTGTTCAAGCGCCATCTAC | 0.669 RPM ratio (pull-down/input)
GATGATTGTTCTCCCAGCTGATGAATTATAAAGATCGAGTAAACAAATTTTCCTAATCTTTCTGTTCAAGCGCCATCTAC | 0.233 RPM ratio (pull-down/input)
GATGATTGTTCTCCCAGCTGATGAATTGGTGAGATCGAGTAAACAAATTTTCCTAATCTTTCTGTTCAAGCGCCATCTAC | 0.341 RPM ratio (pull-down/input)
GATGATTGTTCTCCCAGCTGATGAATTTGTATCCTCGAGTAAACAAATTTTCCTAATCTTTCTGTTCAAGCGCCATCTAC | 5.4 RPM ratio (pull-down/input)
GATGATTGTTCTCCCAGCTGATGAATTGGCATTCTCGAGTAAACAAATTTTCCTAATCTTTCTGTTCAAGCGCCATCTAC | 3.49 RPM ratio (pull-down/input)
GATGATTGTTCTCCCAGCTGATGAATTAGCTCGCTCGAGTAAACAAATTTTCCTAATCTTTCTGTTCAAGCGCCATCTAC | 0.272 RPM ratio (pull-down/input)
GATGATTGTTCTCCCAGCTGATGAATTGTCCCTGTCGAGTAAACAAATTTTCCTAATCTTTCTGTTCAAGCGCCATCTAC | 0.319 RPM ratio (pull-down/input)
GATGATTGTTCTCCCAGCTGATGAATTACTGAGCTCGAGTAAACAAATTTTCCTAATCTTTCTGTTCAAGCGCCATCTAC | 0.258 RPM ratio (pull-down/input)
GATGATTGTTCTCCCAGCTGATGAATTTGTATCATCGAGTAAACAAATTTTCCTAATCTTTCTGTTCAAGCGCCATCTAC | 5.48 RPM ratio (pull-down/input)
GATGATTGTTCTCCCAGCTGATGAATTGGAACCGTCGAGTAAACAAATTTTCCTAATCTTTCTGTTCAAGCGCCATCTAC | 0.224 RPM ratio (pull-down/input)
GATGATTGTTCTCCCAGCTGATGAATTAGCATTTTCGAGTAAACAAATTTTCCTAATCTTTCTGTTCAAGCGCCATCTAC | 4 RPM ratio (pull-down/input)
GATGATTGTTCTCCCAGCTGATGAATTGTTACGATCGAGTAAACAAATTTTCCTAATCTTTCTGTTCAAGCGCCATCTAC | 0.792 RPM ratio (pull-down/input)
GATGATTGTTCTCCCAGCTGATGAATTGTGAATGTCGAGTAAACAAATTTTCCTAATCTTTCTGTTCAAGCGCCATCTAC | 1.32 RPM ratio (pull-down/input)
GATGATTGTTCTCCCAGCTGATGAATTGCAGAGTTCGAGTAAACAAATTTTCCTAATCTTTCTGTTCAAGCGCCATCTAC | 0.781 RPM ratio (pull-down/input)
GATGATTGTTCTCCCAGCTGATGAATTGTGGCATTCGAGTAAACAAATTTTCCTAATCTTTCTGTTCAAGCGCCATCTAC | 6.18 RPM ratio (pull-down/input)
GATGATTGTTCTCCCAGCTGATGAATTTGCTGTTTCGAGTAAACAAATTTTCCTAATCTTTCTGTTCAAGCGCCATCTAC | 6.28 RPM ratio (pull-down/input)
GATGATTGTTCTCCCAGCTGATGAATTCGTCGTATCGAGTAAACAAATTTTCCTAATCTTTCTGTTCAAGCGCCATCTAC | 1.17 RPM ratio (pull-down/input)
GATGATTGTTCTCCCAGCTGATGAATTACTATCGTCGAGTAAACAAATTTTCCTAATCTTTCTGTTCAAGCGCCATCTAC | 0.509 RPM ratio (pull-down/input)
